The source made the active and inactive calls.

Assay [1] concerns PRMT1 (protein arginine N-methyltransferase 1). As to the kind of experiment: small molecules binding arginine methyltransferase PRMT1 – biochemical, small-molecule microarray, 635 nm fluorescence, primary screen (AID 1088).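 Also: binding of Prmt1 protein to compounds spotted on small-molecule microarray slides.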 Particulars: higher = more signal.
The nature of assay [2]: growth effects on S. cerevisiae YJM789 – YJM789 clinical isolate, OD600, 24 h, basal, primary screen (AID 1089).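 Also: growth of clinical yeast isolate S. cerevisiae YJM 789 seeded 1000 cells per well; test concentration not given here.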 Particulars: higher = more signal, called active from +8 up or from −8 down.
Assay [3] can be described thus: S. pombe growth modifiers, basal conditions – strain 972, OD600, 24 h, no modulator, primary screen (AID 1090).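 Also: basal condition with compound alone and no growth modifier present; test concentration not given here.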 Particulars: S. pombe 972 growth, higher = more signal, called active from +8 up or from −8 down.
Assay [4] is described as follows: budding yeast growth modifiers under rapamycin – strain BY4716, OD600, 96 h, primary screen (AID 1091). Also: test concentration not given here. Particulars: S. cerevisiae BY4716 + rapamycin, higher = more signal, called active from +8 up or from −8 down.
The target in assay [5] is Torsin-1A-interacting protein 2 (Homo sapiens) (UniProt Q8NFQ8). Description: small molecules binding lysate-expressed LULL1 – cell lysate, human LULL1 lysate, 635/667 nm fluorescence, primary screen (AID 1092).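 Also: probe is lysate of COS7 cells overexpressing human LULL1; score merges per-feature 667 nm fluorescence with signal-to-noise.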 Particulars: small-molecule microarray, hLULL1 lysate binding, 635 nm fluorescence; higher = more signal.
Sequence of Torsin-1A-interacting protein 2 (Homo sapiens) (Q8NFQ8 whole entry, looked up): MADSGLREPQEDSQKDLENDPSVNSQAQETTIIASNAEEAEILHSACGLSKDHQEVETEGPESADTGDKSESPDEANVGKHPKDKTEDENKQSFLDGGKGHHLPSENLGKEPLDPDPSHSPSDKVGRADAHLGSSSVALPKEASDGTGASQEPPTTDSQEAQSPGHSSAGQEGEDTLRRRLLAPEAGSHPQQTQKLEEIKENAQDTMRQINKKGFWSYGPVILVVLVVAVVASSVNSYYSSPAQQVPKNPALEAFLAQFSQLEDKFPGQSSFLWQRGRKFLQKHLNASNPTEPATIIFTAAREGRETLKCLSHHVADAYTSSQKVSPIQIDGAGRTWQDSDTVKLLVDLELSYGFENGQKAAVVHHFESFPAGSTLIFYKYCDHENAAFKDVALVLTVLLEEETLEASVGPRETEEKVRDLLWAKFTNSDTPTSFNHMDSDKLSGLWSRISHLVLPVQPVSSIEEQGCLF
A short description of assay [6]: optical density change of DRC41 E. coli – strain DRC41, OD650, 24 h, E. coli filamentation project, primary screen (AID 1093).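 Also: MC1000 strain lacking acrAB efflux and sulA so SOS filamentation is blocked; test concentration not given here.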 Particulars: E. coli DRC41 growth, higher = more signal, called active from +8 up or from −8 down.
A short description of assay [7]: probe aLefty2 binding to arrayed compounds – biochemical, biotinylated probe, 635/667 nm fluorescence, primary screen (AID 1094).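 Also: score merges spot fluorescence near 667 nm with spot signal-to-noise ratio.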 Particulars: small-molecule microarray, higher = more signal.
The test system of assay [8] is Noggin (protein binding on small-molecule microarray). Description: small molecules binding Noggin protein – biochemical, 635/667 nm fluorescence, primary screen (AID 1095).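 Also: score merges 667 nm feature fluorescence with signal to noise over triplicate slides.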 Particulars: 635 nm fluorescence, higher = more signal.
For assay [9], the target named is Neurogenic locus notch homolog protein 3 (Homo sapiens) (UniProt Q9UM47). Description: small molecules binding NOTCH3 protein – biochemical, 635/667 nm fluorescence, primary screen (AID 1096). Particulars: small-molecule microarray, 635 nm fluorescence, higher = more signal.
Sequence of Neurogenic locus notch homolog protein 3 (Homo sapiens) (Q9UM47 whole entry, looked up): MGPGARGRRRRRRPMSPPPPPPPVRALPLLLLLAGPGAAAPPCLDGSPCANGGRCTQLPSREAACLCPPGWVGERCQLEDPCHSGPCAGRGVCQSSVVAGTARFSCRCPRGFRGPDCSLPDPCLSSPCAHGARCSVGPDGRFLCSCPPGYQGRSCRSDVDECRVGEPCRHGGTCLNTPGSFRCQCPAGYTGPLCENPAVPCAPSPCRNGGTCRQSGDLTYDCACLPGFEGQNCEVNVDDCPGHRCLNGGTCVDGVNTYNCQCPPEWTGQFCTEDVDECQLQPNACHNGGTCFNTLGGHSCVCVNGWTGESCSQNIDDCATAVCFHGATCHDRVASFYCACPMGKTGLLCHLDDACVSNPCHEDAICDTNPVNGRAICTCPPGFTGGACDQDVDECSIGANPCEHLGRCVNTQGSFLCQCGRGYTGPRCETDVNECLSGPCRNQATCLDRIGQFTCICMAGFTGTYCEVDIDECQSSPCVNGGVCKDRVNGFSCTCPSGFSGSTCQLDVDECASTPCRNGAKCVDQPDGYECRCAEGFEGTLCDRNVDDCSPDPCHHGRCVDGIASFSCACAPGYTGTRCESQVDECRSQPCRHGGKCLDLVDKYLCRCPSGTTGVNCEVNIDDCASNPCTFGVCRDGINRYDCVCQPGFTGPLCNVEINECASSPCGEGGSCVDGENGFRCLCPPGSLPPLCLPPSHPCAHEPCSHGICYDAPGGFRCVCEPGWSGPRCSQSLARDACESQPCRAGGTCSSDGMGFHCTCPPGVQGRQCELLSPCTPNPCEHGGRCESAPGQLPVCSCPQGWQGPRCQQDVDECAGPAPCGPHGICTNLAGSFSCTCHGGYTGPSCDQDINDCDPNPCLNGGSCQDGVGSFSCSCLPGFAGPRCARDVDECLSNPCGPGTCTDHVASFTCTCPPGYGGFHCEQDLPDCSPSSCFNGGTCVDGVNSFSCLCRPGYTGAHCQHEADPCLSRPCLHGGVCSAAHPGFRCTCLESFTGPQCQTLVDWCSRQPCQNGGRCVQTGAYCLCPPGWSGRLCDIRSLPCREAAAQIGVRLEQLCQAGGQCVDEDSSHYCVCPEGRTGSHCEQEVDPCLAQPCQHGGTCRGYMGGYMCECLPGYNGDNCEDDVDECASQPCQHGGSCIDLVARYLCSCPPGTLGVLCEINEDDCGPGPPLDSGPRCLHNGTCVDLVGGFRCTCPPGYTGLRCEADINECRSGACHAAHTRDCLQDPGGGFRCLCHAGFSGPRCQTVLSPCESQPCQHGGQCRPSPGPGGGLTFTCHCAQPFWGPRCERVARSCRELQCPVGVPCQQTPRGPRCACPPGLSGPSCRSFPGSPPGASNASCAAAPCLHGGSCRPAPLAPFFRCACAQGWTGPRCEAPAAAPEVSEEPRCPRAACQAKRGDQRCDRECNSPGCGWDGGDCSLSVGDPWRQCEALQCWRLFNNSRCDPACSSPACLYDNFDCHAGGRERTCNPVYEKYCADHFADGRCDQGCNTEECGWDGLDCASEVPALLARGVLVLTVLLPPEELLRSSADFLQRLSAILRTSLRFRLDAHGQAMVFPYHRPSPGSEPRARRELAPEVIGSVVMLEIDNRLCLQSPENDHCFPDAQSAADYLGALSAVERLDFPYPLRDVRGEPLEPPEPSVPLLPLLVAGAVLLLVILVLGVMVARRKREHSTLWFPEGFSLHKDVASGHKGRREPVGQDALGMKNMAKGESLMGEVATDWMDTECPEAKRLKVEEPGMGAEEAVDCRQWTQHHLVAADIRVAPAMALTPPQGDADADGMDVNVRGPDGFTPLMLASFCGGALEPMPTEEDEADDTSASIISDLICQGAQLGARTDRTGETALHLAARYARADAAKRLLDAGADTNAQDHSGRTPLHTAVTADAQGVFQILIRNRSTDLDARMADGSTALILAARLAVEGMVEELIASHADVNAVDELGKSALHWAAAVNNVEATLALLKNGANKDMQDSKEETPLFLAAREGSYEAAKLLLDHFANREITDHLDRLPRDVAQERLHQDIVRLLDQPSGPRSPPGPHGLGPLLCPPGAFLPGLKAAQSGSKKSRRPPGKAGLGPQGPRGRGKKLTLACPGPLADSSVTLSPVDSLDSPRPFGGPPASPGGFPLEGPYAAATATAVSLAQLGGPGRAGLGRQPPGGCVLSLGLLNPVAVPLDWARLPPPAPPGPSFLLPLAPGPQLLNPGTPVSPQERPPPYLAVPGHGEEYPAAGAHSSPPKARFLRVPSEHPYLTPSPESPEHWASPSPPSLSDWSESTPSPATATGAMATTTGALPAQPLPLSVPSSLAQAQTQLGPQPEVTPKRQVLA
Assay [10] in a line: probe aEGFR binding to arrayed compounds – biochemical, biotinylated probe, 635/667 nm fluorescence, primary screen (AID 1097).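 Also: probe is a biotinylated anti-EGFR antibody binding compounds printed on slides; score combines fluorescence near 667 nm and signal to noise of each spot.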 Particulars: small-molecule microarray, higher = more signal.
In assay [11] the test system is Plasmodium falciparum Sir2 (PF13_0152, Sir2A). As to the kind of experiment: Plasmodium falciparum Sir2A binding compounds – biochemical, small-molecule microarray, 635 nm fluorescence, primary screen (AID 1098).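 Also: score merges spot fluorescence intensity with its signal-to-noise ratio.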 Particulars: fluorescence 635 nm, higher = more signal.
A short description of assay [12]: probe aDKK1 binding to arrayed compounds – biochemical, biotinylated probe, 635/667 nm fluorescence, primary screen (AID 1099).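 Also: score merges 667nm spot fluorescence with signal to noise across triplicate slides; reference of the scale not given here.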 Particulars: small-molecule microarray, higher = more signal.
Assay [13] in a line: probe aCHRDL2 binding to arrayed compounds – biochemical, biotinylated probe, 635/667 nm fluorescence, primary screen (AID 1100). Particulars: small-molecule microarray, higher = more signal.
Assay [14] is described as follows: change in splice reporter luminescence, either direction, cell-based, HEK293, spliceosome inhibition project, primary screen (AID 1101).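 Also: HEK293 cells carrying a splicing-competent luciferase reporter gene; test concentration not given here.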 Particulars: HEK293 splicing luciferase reporter, 24 h, higher = more signal, called active from +8 up or from −8 down. On the technique in general: In a reporter assay the amount or activity of a reporter protein is the signal.

Assay [15] concerns the target Fibroblast growth factor 10 (Homo sapiens) (UniProt O15520). As to the kind of experiment: compounds binding fibroblast growth factor 10 – biochemical, small-molecule microarray, 635 nm fluorescence, primary screen (AID 1102). Particulars: FGF10 binding, fluorescence 635 nm, higher = more signal.
The test system of assay [16] is glycogen synthase kinase-3 (GSK3A per assay name; protocol says GSK3B). As to the kind of experiment: compounds binding glycogen synthase kinase-3 – biochemical, small-molecule microarray, 635 nm fluorescence, GSK3A, primary screen (AID 1103). Also: the record names both GSK3A and GSK3B. Particulars: fluorescence 635 nm, higher = more signal.
In assay [17] the target is Epidermal growth factor receptor (Homo sapiens) (UniProt P00533). Description: compounds binding epidermal growth factor receptor – biochemical, small-molecule microarray, 635 nm fluorescence, primary screen (AID 1104).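 Also: score merges 667 nm emission intensity with spot signal to noise over triplicate slides.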 Particulars: EGFR binding, higher = more signal.
Sequence of Epidermal growth factor receptor (Homo sapiens) (P00533 whole entry, looked up): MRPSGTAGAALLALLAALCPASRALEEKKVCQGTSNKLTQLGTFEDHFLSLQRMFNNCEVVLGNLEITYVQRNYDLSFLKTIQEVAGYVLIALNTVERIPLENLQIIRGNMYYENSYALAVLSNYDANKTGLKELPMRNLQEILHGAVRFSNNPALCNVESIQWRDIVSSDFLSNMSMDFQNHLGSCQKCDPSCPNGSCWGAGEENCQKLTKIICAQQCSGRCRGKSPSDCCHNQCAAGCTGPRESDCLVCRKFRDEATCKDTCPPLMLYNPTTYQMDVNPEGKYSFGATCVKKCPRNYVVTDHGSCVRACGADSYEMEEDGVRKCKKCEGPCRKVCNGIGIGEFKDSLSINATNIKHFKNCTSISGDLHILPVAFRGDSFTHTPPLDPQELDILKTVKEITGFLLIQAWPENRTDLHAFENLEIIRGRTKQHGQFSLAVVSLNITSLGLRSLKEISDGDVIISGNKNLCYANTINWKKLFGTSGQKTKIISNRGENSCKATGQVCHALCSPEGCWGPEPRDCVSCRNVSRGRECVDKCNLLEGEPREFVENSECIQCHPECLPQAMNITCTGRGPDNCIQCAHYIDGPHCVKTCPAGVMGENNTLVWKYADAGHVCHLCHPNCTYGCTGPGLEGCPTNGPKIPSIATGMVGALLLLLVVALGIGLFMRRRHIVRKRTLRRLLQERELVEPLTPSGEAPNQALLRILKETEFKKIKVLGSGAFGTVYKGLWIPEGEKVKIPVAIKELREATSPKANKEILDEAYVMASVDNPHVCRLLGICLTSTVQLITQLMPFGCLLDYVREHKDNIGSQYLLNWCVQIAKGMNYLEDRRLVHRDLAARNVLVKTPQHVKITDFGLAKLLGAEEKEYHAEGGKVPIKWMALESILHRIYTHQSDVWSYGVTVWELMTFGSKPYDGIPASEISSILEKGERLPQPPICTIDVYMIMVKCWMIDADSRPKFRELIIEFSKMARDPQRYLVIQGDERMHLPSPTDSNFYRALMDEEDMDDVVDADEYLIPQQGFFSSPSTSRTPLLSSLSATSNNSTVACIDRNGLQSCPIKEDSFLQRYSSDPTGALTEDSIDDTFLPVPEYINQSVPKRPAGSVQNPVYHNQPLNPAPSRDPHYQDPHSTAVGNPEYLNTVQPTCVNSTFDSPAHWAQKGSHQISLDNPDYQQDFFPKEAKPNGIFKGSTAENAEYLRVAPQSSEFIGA
In assay [18] the target is Follistatin-related protein 3 (Homo sapiens) (UniProt O95633). Description: compounds binding follistatin-related protein 3 – biochemical, small-molecule microarray, 635 nm fluorescence, primary screen (AID 1105).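 Also: score merges emission near 667 nm and signal to noise per printed spot across three slides.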 Particulars: FSTL3 binding, higher = more signal.
Sequence of Follistatin-related protein 3 (Homo sapiens) (O95633 whole entry, looked up): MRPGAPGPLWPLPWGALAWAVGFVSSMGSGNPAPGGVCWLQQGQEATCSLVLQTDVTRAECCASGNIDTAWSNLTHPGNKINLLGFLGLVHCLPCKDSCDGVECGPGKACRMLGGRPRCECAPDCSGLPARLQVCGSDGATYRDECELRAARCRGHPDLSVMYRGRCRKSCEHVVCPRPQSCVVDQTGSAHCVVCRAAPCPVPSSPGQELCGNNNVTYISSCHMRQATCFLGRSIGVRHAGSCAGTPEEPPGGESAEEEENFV
For assay [19], the target named is Dickkopf-related protein 1 (Homo sapiens) (UniProt O94907). As to the kind of experiment: small molecules binding DKK1 protein – biochemical, small-molecule microarray, 635 nm fluorescence scan, primary screen (AID 1106).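 Also: score merges emission near 667 nm with signal to noise over three replicate slides.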 Particulars: higher = more signal.
Sequence of Dickkopf-related protein 1 (Homo sapiens) (O94907 whole entry, looked up): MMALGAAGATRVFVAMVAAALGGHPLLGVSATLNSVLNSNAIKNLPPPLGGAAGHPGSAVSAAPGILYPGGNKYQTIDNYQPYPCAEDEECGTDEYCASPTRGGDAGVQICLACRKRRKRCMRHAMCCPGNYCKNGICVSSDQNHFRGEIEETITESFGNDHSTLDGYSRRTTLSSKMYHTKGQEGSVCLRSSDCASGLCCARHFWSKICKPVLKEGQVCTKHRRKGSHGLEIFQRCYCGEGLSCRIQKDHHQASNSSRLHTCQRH
Assay [20] concerns Inhibin beta A chain (activin A). Description: small molecules binding activin A – biochemical, small-molecule microarray, 635 nm fluorescence scan, primary screen (AID 1107).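 Also: mouse activin A protein probed at 4.33 µg/mL on printed slides; score merges bound-protein fluorescence near 667 nm with spot signal-to-noise.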 Particulars: INHBA, higher = more signal.

Sequence of Fibroblast growth factor 10 (Homo sapiens) (O15520 whole entry, looked up): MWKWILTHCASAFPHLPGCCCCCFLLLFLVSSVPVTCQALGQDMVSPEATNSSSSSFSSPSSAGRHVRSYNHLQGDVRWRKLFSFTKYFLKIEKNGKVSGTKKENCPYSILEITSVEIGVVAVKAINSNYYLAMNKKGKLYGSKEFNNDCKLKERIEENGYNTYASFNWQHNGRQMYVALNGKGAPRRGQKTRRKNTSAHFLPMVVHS

On to `COCCOC(=O)N1C(=O)[C@@]2(c3cc(C#CCNC(N)=O)ccc31)[C@H](C(=O)N1CCCCCCC1)[C@H]1C(=O)O[C@H](c3ccccc3)[C@H](c3ccccc3)N1[C@@H]2c1ccccc1OCCO`, for which the composite z-score in [1] was determined as 1.2; in assay [5] it was 2.05; in assay [7] it was 0.957; in [8] it was 0.601; in [9], 1.04; in assay [10] it was 0.295. For the same compound, the composite z-score in [11] worked out at 0.733; in assay [12], 1.46; in [13], 0.734; in assay [15], 0.718; in assay [16], 0.205; in assay [17] it was 0.79. Also, the composite z-score is 1.22 in [18], 0.485 in [19] and 1.33 in [20]. Further, the z-score in assay [2] was 1.42 (inactive); in assay [3] it was -0.922 (inactive); in [4], 3.58 (inactive); in assay [6], -0.698 (inactive); in assay [14], -0.12 (inactive).
In the case of `CC(C)(C)OC(=O)CC[C@@]1(C(=O)NCc2ccccc2)N=C(c2ccc(OCCCO)cc2)O[C@@H]1c1ccccc1`, the composite z-score in assay [1] is 1.55; in [5], 3.54; in assay [7] it was 0.0717; in assay [8], -0.0633; in [9], 1.1; in [10], 0.045. Besides, the composite z-score is 1.64 in [11]; 1.29 in [12]; 1.31 in [13]; 0.556 in assay [15]; 1.26 in assay [16]; -0.152 in assay [17]. Also, the composite z-score in assay [18] turned out to be 0.545; in assay [19] it was 0.144; in assay [20], 0.119. In addition, the z-score in [2] was -5.26 (inactive); in assay [3], -1.2 (inactive); in assay [4] it was 0.264 (inactive); in assay [6] it was 1.46 (inactive); in assay [14], -0.791 (inactive).
Regarding `Cc1ccc(N2C(=O)c3ccccc3[C@](C)(C(=O)NCC(C)C)[C@@H]2c2ccc(CO)cc2)nc1`, the composite z-score was -0.644 in assay [1]; -1.71 in [5]; 0.456 in assay [7]; -1.22 in assay [8]; -1.62 in [9]; 0.32 in assay [10]. The composite z-score in assay [11] is 1.78; in [12] it was 0.504; in assay [13], 0.481; in assay [15], -0.587; in assay [16], -0.856; in [17], -0.45. For the same compound, the composite z-score was -0.775 in assay [18], -0.29 in assay [19] and 1 in assay [20]. For the same compound, the z-score is 0.42 (inactive) in [2]; 0.374 (inactive) in assay [3]; 1.43 (inactive) in assay [4]; -0.277 (inactive) in assay [6]; -0.237 (inactive) in [14].
Take `C=CCN(C(=O)C1N(c2ccc(CCO)cc2)C(=O)C2C(C(=O)O)C3C=CC21O3)C(C)(C)C` (stereo not given): the composite z-score in assay [1] was -1.91; in [5], 1.94; in assay [7], -0.014; in assay [8] it was -3.2; in assay [9], -1.92; in [10] it was -0.356. The composite z-score in [11] was 1.86; in [12], -0.214; in [13], 1.24; in assay [15], -1.86; in [16], -0.723; in assay [17] it was -3.08. For the same compound, the composite z-score in assay [18] was -2.73; in [19] it was -4.35; in [20], -1.06. Also, the z-score in assay [2] was -0.696 (inactive); in assay [3], -1.89 (inactive); in assay [4], -0.569 (inactive); in assay [6], 2.89 (inactive); in assay [14], -1.32 (inactive).
As to `CCN1C(C)=C(C(=O)OC)[C@@H](c2ccccc2)N2C(=O)[C@](O)(C(=O)OC)[C@@H](c3ccccc3)C(C(C)=O)=C12`, the composite z-score is -0.107 in [1]; 0.241 in [5]; 0.0417 in [7]; 0.506 in [8]; 0.768 in assay [9]; 0.186 in [10]. Also, the composite z-score in assay [11] was -1.67; in assay [12], 0.182; in assay [13] it was -0.539; in assay [15], 0.799; in [16], 0.529; in [17] it was 0.621. For the same compound, the figures for the composite z-score in assay [18], in assay [19] and in assay [20] were 1.04, 0.515 and 1.15, respectively. Besides, the z-score in [2] was -3.56 (inactive); in assay [3] it was -3.03 (inactive); in assay [4], -2.26 (inactive); in [6], 0.556 (inactive); in assay [14], -2.82 (inactive).

Values taken from PubChem BioAssay.
